Each structure is given as a SMILES string. Among all 410,000 compounds or so, about 6,400 (1.6%) were called active. Another 20% or so got no clear call; they are omitted. For the sample, actives were picked, then their nearest neighbours and some compounds at random. A number with no mark means an inactive call. Calls follow the shape of the dose curve; as a rule, active = well fitted inhibition curve with a large enough effect; inconclusive = small, poorly fitted or top-dose-only effect; inactive = no such curve, though single readings can be large or run the other way.

Data on 51 compounds can be found in PubChem BioAssay AID624417 (National Center for Advancing Translational Sciences (NCATS), 2012).
% is scaled to controls: 0 for no effect and ±100 for the full control effect; potency is read from the fitted curve at half-maximal effect.

In the assay the target is Glucagon-like peptide 1 receptor (Homo sapiens) (UniProt P43220). As to the kind of experiment: qHTS of GLP-1 Receptor Inverse Agonists (Inhibition Mode). Also: nearly all actives have a fitted effect of over 55% in size. The settings on record: HEK293 GLP-1R CRE-luciferase, luminescence, 24 h, GLP-1R form is constitutively active; series mostly up to 38.3 µM; activity change, negative = inhibition: at the top concentration. The procedure, abridged: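 Constitutively active GLP-1R drives a cAMP-responsive luciferase in stably transfected HEK293 cells; test compounds are added after overnight (12 h) attachment and left 24 hr, and signal loss in luminescence marks inhibition.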
Sequence of Glucagon-like peptide 1 receptor (Homo sapiens) (P43220 whole entry, looked up): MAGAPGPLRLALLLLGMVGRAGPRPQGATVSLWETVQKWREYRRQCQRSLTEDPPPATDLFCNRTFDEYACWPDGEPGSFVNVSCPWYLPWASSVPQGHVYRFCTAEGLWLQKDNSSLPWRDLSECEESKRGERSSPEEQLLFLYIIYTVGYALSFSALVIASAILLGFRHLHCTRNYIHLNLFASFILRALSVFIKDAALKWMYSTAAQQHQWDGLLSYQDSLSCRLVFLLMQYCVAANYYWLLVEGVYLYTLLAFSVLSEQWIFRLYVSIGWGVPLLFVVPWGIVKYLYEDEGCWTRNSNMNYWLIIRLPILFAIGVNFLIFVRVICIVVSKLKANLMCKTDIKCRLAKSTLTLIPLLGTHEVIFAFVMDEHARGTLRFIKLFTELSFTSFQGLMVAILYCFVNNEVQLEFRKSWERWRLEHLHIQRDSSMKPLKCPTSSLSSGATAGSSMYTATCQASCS
In general terms: qHTS replaces the single test concentration by a dilution series.
Take `COc1ccc(C2(c3ccc(OC)cc3)NC(=O)N(CC(=O)Nc3cc(C)on3)C2=O)cc1`: the “activity change, negative = inhibition” value was -19%.
Still for that read-out and setting: for `CC1(C(=O)NS(=O)(=O)c2cccc(OC(F)F)c2)CCN1C(=O)COc1ccc(Cl)cc1` (stereo unspecified) the value was -17.8%; for `O=C1NC[C@H](CCCCN2C[C@H](Cc3ccc(O)cc3)N(CCc3ccccc3)C(=O)C2=O)N(CCc2ccccc2)C1=O`, 22%.
Take `CSc1ccc(/C=C/C(=O)NC23CC4CC(CC(C4)C2)C3)cc1`: the Potency is 11.2 µM (active).
In the case of `OC[C@@H]1CN(Cc2ccc(F)cc2)C[C@H](n2cnc3c(NC4CCCC4)ncnc32)O1`, the “activity change, negative = inhibition” value is 5.41%.
For the compound `CC(C)NC(=O)C1(C)CCCCN1Cc1cccc(C(F)(F)F)c1` (stereo unspecified), the “activity change, negative = inhibition” value was 1.63%.
On to `O=C(CSCc1ccc(Cl)cc1)N1CCN(Cc2ccc3c(c2)OCO3)CC1`, for which the Potency was 10 µM (active).
With `COc1ccccc1C(=O)Nc1ccc(C)c(S(=O)(=O)N2CCCCC2)c1`, the Potency was 14.1 µM (active).
Consider `O=C(Nc1ccc(Cl)cn1)c1ccc2c(c1)OCCO2`, for which the Potency was 7.08 µM (active).
Consider `COc1cc(C=O)c(Br)cc1OCC(=O)NCc1ccccc1`, for which the “activity change, negative = inhibition” value is -19.7%.
On the same count and under the same terms, for `CC1Cc2ccccc2N1S(=O)(=O)c1cccc(C(=O)OCC(=O)N2CCOCC2)c1` (stereo unspecified) the value was 20.4%.
As to `CC1CCCCN1S(=O)(=O)c1ccc(S(=O)(=O)N(CC(=O)Nc2ccccc2)Cc2cccs2)cc1` (stereo unspecified), the Potency is 11.2 µM (active).
With `CCOC(=O)CSc1nccc(N(C)C)c1C#N`, the “activity change, negative = inhibition” value is 4.71%.
For the compound `COC(=O)c1ccc2nc(-c3ccc(F)cc3)c(Cc3ccc(C)cc3)n2c1`, the “activity change, negative = inhibition” value is 17.8%.
Still for that read-out and setting: for `O=C(Nc1nnc(-c2ccc(F)cc2)s1)c1c(F)cccc1Cl` the value was -21.4%; for `COc1ccc2sc(-c3ccc(S(C)(=O)=O)cc3)c(-c3ccc(C(N)=O)cc3)c2c1`, -10.9%; for `Cn1ncc([N+](=O)[O-])c1C(=O)Nc1cc(Cl)ccc1Cl`, -4.93%.
On to `COc1ccc(NC(=O)N(C)C[C@H]2Oc3ncc(C#C[C@@H](C)O)cc3C(=O)N([C@H](C)CO)C[C@H]2C)cc1`, for which the “activity change, negative = inhibition” value is 19.3%.
With `Cn1nccc1C(=O)N1CCCC(C(=O)c2ccc(Oc3ccccc3)cc2)C1` (stereo unspecified), the Potency is 3.55 µM (active).
Consider `CN(Cc1ccccc1F)c1cc2c(c3c1ccn3C)C1CCC2O1` (stereo unspecified), for which the “activity change, negative = inhibition” value is -30.3%.
On to `COc1ccc(CNC2CCCCC2)cc1`, for which the “activity change, negative = inhibition” value was 9.28%.
On the same count and under the same terms, the same measure for `Oc1ccccc1-c1nc2ccc(Cl)cn2c1Nc1ccc2c(c1)OCCO2`: 4.4%; for `CC(=O)Nc1ccc(OCC(O)CN2CCN(c3ccccc3Cl)CC2)cc1` (stereo unspecified): -43.5%.
Consider `Cc1ccccc1N1CCN(Cc2nc(Cc3ccccc3F)no2)CC1`, for which the Potency was 11.2 µM (active).
For the compound `COCCNC(=S)N/N=C/c1c(C)[nH]c2ccccc12`, the “activity change, negative = inhibition” value was -22.1%.
Regarding `COc1ccc(S(=O)(=O)N(C)C[C@H]2OCc3cnnn3CCCC(=O)N([C@H](C)CO)C[C@H]2C)cc1`, the “activity change, negative = inhibition” value is 8.78%.
The same measure, in the same setting: for `COc1cccc(CN2CCC(C(=O)NC(c3ccc4c(c3)OCO4)c3ccccn3)CC2)c1` (stereo unspecified) the value was -6.91%; for `Cc1ccc(S(=O)(=O)N2C[C@H]3C(=O)C[C@@H](c4cccc5ccccc45)N(S(=O)(=O)c4ccc(C)cc4)[C@H]3C[C@H]2c2ccc(Cl)cc2)cc1`, -11.8%.
Take `C[C@@H]1CN([C@H](C)CO)C(=O)CCCn2cc(nn2)CO[C@H]1CN(C)S(=O)(=O)c1ccc(Oc2ccccc2)nc1`: the “activity change, negative = inhibition” value was 3.37%.
The same measure, in the same setting: for `Cc1ccccc1OCC(=O)Nc1ccc(S(=O)(=O)N2CCOCC2)cc1` the value was 0.83%.
The same measure, in the same setting: for `COc1ccc(S(=O)(=O)N(C)C)cc1NC(=O)COC(=O)c1n[nH]c2ccccc12` the value was 26.5%; for `COC(=O)C(Cc1c[nH]c2ccccc12)NC(=O)CCNC(=O)c1ccco1` (stereo unspecified), 17.4%.
Consider `Cc1c(C(=O)NCc2ccc(C#N)cc2)sc(=O)n1Cc1ccc(C(=O)N(C)C)cc1`, for which the “activity change, negative = inhibition” value is 10.9%.
For the compound `CCc1ccc(C(=O)NNC(=O)C2CCN(c3ncnc4sc(C)c(C)c34)CC2)cc1`, the Potency is 10 µM (active).
Consider `O=C(CCN1C(=O)/C(=C/c2cccs2)SC1=S)NNC(=O)c1cccc(O)c1`, for which the activity change, negative = inhibition is -10.3% [at 7.66 µM].
Same read-out and setting: for `O=C(Nc1nnc(-c2ccccc2F)s1)c1ccccc1F` the value was 42.3%; for `CC(=O)Nc1ccc(SCC(=O)NC(=O)c2ccc(Cl)cc2)cc1`, -4.29%; for `COc1cc2[nH]c(=O)n(Cc3ccc(C(=O)NC4CCN(Cc5ccccc5)CC4)cc3)c(=O)c2cc1OC`, 10.8%.
On to `CCOC(=O)[C@]12CCCC=C1N(CCC1=CCCCC1)C(=O)[C@H](CC(=O)N1CCOCC1)C2`, for which the “activity change, negative = inhibition” value is -8.43%.
Still for that read-out and setting: for `CN(Cc1ccccc1)C(=O)COc1ccccc1` the value was -4.89%.
On the same count and under the same terms, for `Cc1nc(N2CCN(c3ccccn3)CC2)c2c(C)c(C(=O)Nc3ccc(F)cc3)sc2n1` the value was 17.5%; for `Cc1ccc(C(=O)N[C@H](C(=O)N2CCN(c3ncccn3)CC2)C(C)C)cc1`, 3.77%.
On the same count and under the same terms, for `C[C@@H]1CN([C@@H](C)CO)C(=O)CCCn2nncc2CO[C@@H]1CN(C)S(=O)(=O)c1ccc(-c2ccccc2)cc1` the value was 2.95%.
Take `Cc1ccccc1OCC(=O)Nc1ccc(N2CCN(C(=O)C(C)C)CC2)c(Cl)c1`: the Potency is 3.98 µM (active).
Consider `O=[N+]([O-])c1cc(Br)c(O)c(/C=N/Nc2nc3ccccc3s2)c1`, for which the Potency was 4.47 µM (active).
Regarding `Cc1cccc(N2CCN(C(=O)c3cccc(N4C(=O)C5C6C=CC(C6)C5C4=O)c3)CC2)c1C` (stereo unspecified), the “activity change, negative = inhibition” value was 1.97%.
The same measure, in the same setting: for `Clc1ccc(-c2cccc3nccn23)cc1` the value was 13%.
Same read-out and setting: the same measure for `O=C(NCCc1csc(-c2ccccc2)n1)c1ccccc1F`: -18.6%; for `COc1cccc(CC(=O)Nc2ccc(-c3csc(C)n3)cc2)c1`: -12.6%.
On to `N#CCSc1nc2c(c(=O)n1Cc1ccccc1)C1(CCCC1)Cc1ccccc1-2`, for which the Potency was 3.98 µM (active).
Turning to `Cc1nn(Cc2ccccc2)c(C)c1CNC(=O)c1ccc(F)c(S(=O)(=O)N2CCOCC2)c1`, the “activity change, negative = inhibition” value is -18.7%.
